# Data reported in the supplement of paper PMC13380429.
# Tested on: Vero E6 infected with SARS-CoV-2
# Test: inhibition of SARS-CoV-2 cytopathic effect; higher = more antiviral protection, active = above 15
# Details: 8.33 nM; 48 h
row,Compound,inhibition of SARS-CoV-2 cytopathic effect
1,CC1(N2CCC(n3c([C@@H]4CCCNC4)nc4ccccc43)CC2)CCCCCCC1,0.4% (inactive)
2,CCCCNc1nc(N)c2[nH]c(=O)n(Cc3ccc(OCCN(C)C)nc3)c2n1,0.48% (inactive)
3,COc1ccc([C@@H]2CC(=O)c3c(O)cc(O[C@@H]4O[C@H](CO[C@@H]5O[C@@H](C)[C@H](O)[C@@H](O)[C@H]5O)[C@@H](O)[C@H](O)[C@H]4O)cc3O2)cc1O [hesperidin],2.76% (inactive)
4,O=C(CSc1nc2c(c(=O)n1-c1ccccc1)SCC2)Nc1ccc(-c2ccccc2)cn1,-2.46% (inactive)
5,CCC/C=C1\OC(=O)C2=C1CCC=C2 [ligustilide],9.89% (inactive)
6,C#CCN1C(C)=C(C(=O)OC)C(c2cccc([N+](=O)[O-])c2)C(C(=O)OCC)=C1C (centres undefined),2.53% (inactive)
7,O=C(O)c1cc(-c2ccc(F)cc2F)ccc1O [diflunisal],-3.3% (inactive)
8,CCO[C@H]1O[C@@H]2O[C@@]3(C)CC[C@H]4[C@H](C)CC[C@@H]([C@H]1C)[C@@]24OO3 [artemotil],-2.88% (inactive)
9,CC(C)(C)c1ccc2cc(C#N)c(C#N)cc2c1,1.71% (inactive)
10,CCOC(=O)c1cc(C#N)c(N2CCC(C(=O)NS(=O)(=O)Cc3ccccc3)CC2)nc1C,2.38% (inactive)
11,O=C(c1cn(Cc2cncn2Cc2ccc(Br)cc2)cc1-c1cccc2ccccc12)N1CCOCC1,-3.17% (inactive)
12,c1ccc(Oc2nc(NC3CCCCC3)c3[nH]cnc3n2)cc1,-0.47% (inactive)
13,CC(C)(C)Sc1c(CC(C)(C)C(=O)O)n(Cc2ccc(Cl)cc2)c2ccc(OCc3ccc4ccccc4n3)cc12 [quiflapon],0.25% (inactive)
14,COc1cc(NC(=O)c2ccc(-c3ccc(Cl)cc3)o2)cc(OC)c1,0.3% (inactive)
15,O=C(O)C1=CCCN(CCOC(c2ccc(C(F)(F)F)cc2)c2ccc(C(F)(F)F)cc2)C1,0.95% (inactive)
16,Oc1cc(O)c(Cl)cn1 [gimeracil],0.32% (inactive)
17,Cc1nc2c(O)cccc2c(=O)[nH]1,2.96% (inactive)
18,CC(C)SC(=N)N [S-isopropylisothiourea],0.91% (inactive)
19,CC(=O)Oc1ccccc1C(=O)Nc1ncc([N+](=O)[O-])s1 [nitazoxanide],-3.73% (inactive)
20,C[C@]12C=CC(=O)C=C1CC[C@@H]1[C@@H]2[C@@H](O)C[C@@]2(C)[C@H]1CC[C@]2(O)C(=O)COP(=O)(O)O [prednisolone-sodium-phosphate],-10% (inactive)

row,Compound,inhibition of SARS-CoV-2 cytopathic effect
1,N#Cc1c(N)nc(SCC(N)=O)c(C#N)c1-c1ccc(OCC2CC2)cc1,2.85% (inactive)
2,Cc1cncc(CN2CCC(=C3c4ccc(Cl)cc4CCc4cccnc43)CC2)c1 [rupatadine],-0.26% (inactive)
3,CC(=O)N(OCc1ccccc1)[C@@H]1c2cc(C#N)ccc2OC(C)(C)[C@H]1O,-2.98% (inactive)
4,CCCCN(CCCC)CCC(O)c1cc2c(Cl)cc(Cl)cc2c2cc(C(F)(F)F)ccc12 (centres undefined) [halofantrine],2.28% (inactive)
5,NC(N)=O [urea],-3.63% (inactive)
6,Cc1cc(C)nc(NS(=O)(=O)c2ccc(NC(=S)NC(=O)COc3ccc(Br)cc3Cl)cc2)n1,-0.46% (inactive)
7,NC1CCN(c2c(F)cc3c(=O)c(C(=O)O)cn(C4CC4)c3c2Cl)C1 (centres undefined) [clinafloxacin],0.61% (inactive)
8,N.N.[Cl][Pt][Cl] [cisplatin],0.86% (inactive)
9,Cc1ccnc(NC(=O)C(C)c2cccc(C(=O)c3ccccc3)c2)c1 (centres undefined) [piketoprofen],0.74% (inactive)
10,COc1ccc2c(c1)c(CC(=O)O)c(C)n2C(=O)c1ccc(Cl)cc1 [indomethacin],0.75% (inactive)
11,c1cc(CN2CCCNCCNCCCNCC2)ccc1CN1CCCNCCNCCCNCC1 [plerixafor],-1.5% (inactive)
12,Nc1ccc(S(=O)(=O)Nc2cnc3ccccc3n2)cc1 [sulfaquinoxaline],1.74% (inactive)
13,O=C1CC[C@@]2(O)[C@H]3Cc4ccc(O)c5c4[C@@]2(CCN3CC2CC2)[C@H]1O5,3.83% (inactive)
14,COc1ccc(OC)c(CN(C(C)=O)c2cc(F)ccc2Oc2ccccc2)c1,-0.16% (inactive)
15,Cn1cncc1[C@@](N)(c1ccc(Cl)cc1)c1ccc2c(c1)c(-c1cccc(Cl)c1)cc(=O)n2C [tipifarnib],0.1% (inactive)
16,CCCCCCCCCCCCCCOc1ccc(C(=O)O)o1,0.74% (inactive)
17,C=C1C(=O)O[C@@H]2/C=C(\C)CC/C=C(\C)CC[C@@H]12 [costunolide],-0.24% (inactive)
18,CC(C)Cn1cnc2c1c(=O)n(C)c(=O)n2C [isbufylline],0.75% (inactive)
19,C[N+](C)(C)[C@@H](Cc1c[nH]c(=S)[nH]1)C(=O)O [L-ergothioneine],-1.22% (inactive)
